Among all 220,000 compounds or so, about 530 (0.24%) were called active. For the sample, actives were picked, then their nearest neighbours and some compounds at random. Results with a measured potency or affinity are listed apart. A number with no mark means an inactive call. Cut-off read from the data, not from the text of the source: active = inhibition above about 13%; inconclusive = no clear call, values can overlap the other calls; inactive = below that.
target: Bifunctional protein GlmU (Mycobacterium tuberculosis (strain ATCC 25618 / H37Rv)) (UniProt P9WMN3); assay: inhibition of mycobacterial GlmU enzyme – biochemical, glucosamine-1-phosphate acetyltransferase (AID 1376);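 note: 0% = complete reaction with vehicle and 100% = reaction without substrate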; details: M. tuberculosis GlmU acetyltransferase enzyme assay; hits give high values;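 tested at 30 µM in the primary screen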
Sequence (P9WMN3 whole entry, looked up): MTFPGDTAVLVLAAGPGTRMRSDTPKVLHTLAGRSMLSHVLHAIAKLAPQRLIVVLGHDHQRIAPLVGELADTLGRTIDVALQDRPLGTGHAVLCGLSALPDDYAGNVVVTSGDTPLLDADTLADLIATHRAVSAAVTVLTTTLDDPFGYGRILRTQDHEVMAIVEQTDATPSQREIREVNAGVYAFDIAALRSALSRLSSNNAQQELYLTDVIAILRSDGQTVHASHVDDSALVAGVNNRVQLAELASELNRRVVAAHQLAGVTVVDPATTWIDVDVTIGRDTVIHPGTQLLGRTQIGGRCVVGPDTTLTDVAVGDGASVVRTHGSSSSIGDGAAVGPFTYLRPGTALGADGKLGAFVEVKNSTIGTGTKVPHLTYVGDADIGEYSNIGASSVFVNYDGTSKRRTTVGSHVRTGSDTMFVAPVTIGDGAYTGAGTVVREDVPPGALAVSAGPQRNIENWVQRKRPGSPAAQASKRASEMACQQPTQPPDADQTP

SMILES	inhibition
CCOC(=O)C1Nc2ccc(OC(F)(F)F)cc2C2C=CCC12 (stereo not given)	1.1%
CN(C)c1ncc(S(=O)(=O)c2ccc(Cl)cc2)c(-c2ccccc2)n1	-0.58%
O=C(Nc1ccc2nc(-c3ccco3)c(-c3ccco3)nc2c1)N1CCN(c2ccccn2)CC1	12.6%
O=C(Nc1cccc(-c2csc(Nc3ccc(Cl)cc3)n2)c1)c1cccc(C(F)(F)F)c1	0.14%
O=C(N/N=C/c1ccc([N+](=O)[O-])o1)c1cc2c(ccc3ccccc32)o1	-4.6%
O=C(Nc1ccccc1)c1ccc2nc(-c3ccco3)c(-c3ccco3)nc2c1	2.41%
COCC(C)n1c(C)cc(C(=O)CSc2nnc(Nc3ccccc3F)s2)c1C (stereo not given)	1.64%
CCn1ncc2c(OCc3ccc(C#N)cc3)cc(C)nc21	13% (active)
CC(=O)CSc1ccc(-c2nc3cc(C)c(C)cc3[nH]2)cn1	8.32%
COc1ccc(C(CNC(=O)c2ccc(S(=O)(=O)N(C)C)cc2)N2CCCCC2)cc1 (stereo not given)	0.14%
O=C(O)Cn1nc(-c2ccccc2)oc1=O	12.9% (active)
COc1cccc(OC)c1C(=O)NC(=S)NNC(=O)[C@H]1C[C@@H]1c1ccccc1	3.93%
O=C(Nc1ccc(O)cc1C(=O)O)c1ccc2c(c1)C(=O)N(Cc1ccco1)C2=O	4.38%
COc1ccc(Cl)cc1NC(=O)NC(C)C	-2.94%
CC(C)CNc1c(N)c(=O)oc2ccccc12	-2.95%
COc1ccc(C(C(=O)NC(C)(C)C)N(CC2CCCO2)C(=O)CCC(=O)Nc2cc(C)on2)cc1 (stereo not given)	16.9% (active)
O=C(O)c1ccc(N=Nc2c(O)[nH]c3cc(Cl)ccc23)cc1	11%
C=CCNC(=O)C1CC1(c1ccccc1)c1ccccc1 (stereo not given)	4.25%
N#C/C(=C/c1ccc(-c2ccc(S(N)(=O)=O)cc2)o1)c1nc2ccccc2s1	6.34%
COC(=O)CN(c1nc(C)c(Cl)c(OC)n1)S(=O)(=O)c1ccc(C)cc1	25.4% (active)
CNc1ccc(Br)cc(C(=O)/C=C/c2cccc(OC)c2OC)c1=O	0.88%
Cc1cc(C(=O)N/N=C/c2sc(N3CCOCC3)nc2-c2ccccc2)c(C)o1	6.62%
Cc1cc(C(=O)NC(C)c2ccccc2)c2cc(F)ccc2n1 (stereo not given)	2.48%
COc1ccc(C2C(C(C)=O)=C(O)C(=O)N2c2cccnc2)c(OC)c1 (stereo not given)	12.9% (active)
COc1ccc(C(=O)Cc2ccc(OC)c(OC)c2)cc1	0.95%

SMILES	inhibition
COc1ccc(C(=O)O)c(O)c1	1.05%
Cc1cc(N2CCOCC2)ccc1/C=C1/SC(=O)NC1=O	-0.05%
COC(=O)Cc1ccc(NC(=S)NCCSc2ccc(Cl)cc2)cc1	3.25%
C(=N/N1CCN(c2ccccc2)CC1)/c1ccncc1	-0.53%
CCc1cc2c(SCC(=O)O)ncnc2s1	-4.14%
COc1ccc(C2C(C(C)=O)=C(O)C(=O)N2c2nccs2)c(OC)c1 (stereo not given)	0.3%
COc1ccc2c(c1)c(C(=O)CN1CCOCC1)c(C)n2C	5.7%
CCOC(=O)c1nc2ccccc2nc1C	3.05%
CCCCC1(C)OC(=O)C(=Cc2ccc(-c3ccc(Cl)c(C(=O)O)c3)o2)C(=O)O1 (stereo not given)	0.45%
COC(=O)c1c(C)n(-c2ccc(C)cc2)c2ccc(O)cc12	-3.11%
CCCNC(=O)c1cc(-c2ccc(OC)cc2)n(CCCOC)c1C	4.42%
N#CC1=C(N)N(c2ccccc2)C2=C(C(=O)CCC2)C1c1cccs1 (stereo not given)	2.47%
O=C(NCc1cccs1)c1csc2c1CCCCC2	1.69%
CCC(c1ccccc1)c1nnc(NC(=O)c2ccco2)s1 (stereo not given)	4.36%
COC(=O)c1cc(O)cc(OC)c1C(=O)c1c(O)cc(C)cc1O	0%
O=S(=O)(c1ccc(OCC(O)CN2CCN(c3ccc(F)cc3)CC2)cc1)N1CCOCC1 (stereo not given)	3.7%
Cc1cc2c3ccccc3ncn2n1	4.82%
N/C(=N\S(=O)(=O)c1cc(C(F)(F)F)cc(C(F)(F)F)c1)c1ccccc1	4.74%
CCC(C)NS(=O)(=O)c1ccc(S(=O)(=O)N(CCc2ccc(OC)c(OC)c2)Cc2cccs2)cc1 (stereo not given)	-1.89%
COc1ccc(CN2C(=O)NC(=O)/C(=C\c3ccco3)C2=O)cc1	8.39%
N#C/C(=C\c1ccc(Cl)c([N+](=O)[O-])c1)c1ccccn1	-1.14%
CN(C)C(=S)NC(C)(C)C	1.31%
CN(C)S(=O)(=O)c1ccc(=S)[nH]c1	1.27%
CC1=CC(C)(C)N2C(=O)C3(C(C#N)=C(N)OC4=C3C(=O)CCC4)c3c(C)c(C)cc1c32 (stereo not given)	0.73%
Cc1ccc([N+](=O)[O-])cc1N(CC(=O)NCC1CCCO1)S(C)(=O)=O (stereo not given)	1.08%

SMILES	inhibition
O=C(O)c1cc(O)c2c(c1)C(=O)c1cc(O)cc(O)c1C2=O	13.3% (active)
CC1CC(C)CN(C(=O)Cn2c(=O)n(CCCCC(=O)NCc3ccco3)c(=O)c3ccccc32)C1 (stereo not given)	4.18%
COc1ccc(OCCCC(=O)NCCc2nc3ccccc3[nH]2)cc1	5.71%
O=Cc1ccc(-c2cccc(C(=O)O)c2)o1	3.12%
Cc1cnc(C)c(N2CCC(C(=O)NCc3cccs3)CC2)n1	2.06%
CCn1c(CSc2nc3ccccc3s2)nnc1SCC(=O)c1ccc(O)c(O)c1	5.09%
C=CCOc1ccc(C2C(C(=O)c3cccs3)=C(O)C(=O)N2c2nnc(C)s2)cc1 (stereo not given)	15% (active)
CSc1nnc([C@@H]2CCCN2C(=O)OC(C)(C)C)o1	6.66%
CC(=O)N1N=C(c2cccs2)CC1c1cccs1 (stereo not given)	-7.39%
CCOc1ccccc1/C=N/NC(=O)CNC(=O)c1ccc(S(=O)(=O)N2CCOCC2)cc1	0.48%
COC(=O)CNC(=O)C1Nc2ccccc2C2C=CCC12 (stereo not given)	3.22%
CN(C(=O)CCc1nnc(Cc2ccc(-c3ccccc3)cc2)o1)C1CCOCC1	2.22%
COc1ccc(C(=O)CSc2nnc(-c3ccco3)c(-c3ccco3)n2)cc1	12.8% (active)
CN1C(=O)C(=Cc2ccc(Sc3ccccc3)o2)C(=O)N(C)C1=O	-2.7%
CCOC(=O)C1Nc2ccc(C)cc2C2C=CCC12 (stereo not given)	-1.77%
O=C1c2ccccc2C(=O)N1/N=C/c1ccc(O)c(O)c1O	10.8%
O=C(CN1CCC(NC(=O)Cc2ccccc2)CC1)Nc1cccc2ccccc12	4.11%
CCOc1cc(CNCc2cccs2)ccc1OCC(=O)NC(C)(C)C	4.39%
NC(=O)NNC(=S)Nc1cccc2ccccc12	4.54%
C/C(=N\NC(=O)c1cccc(C)c1)c1cccc(NC(=O)c2ccco2)c1	21.3% (active)
Cc1c(Br)c(=O)oc2c(C)c(O)ccc12	-1.97%
N#Cc1c(-n2cccc2)cccc1-n1cccc1	9.31%
COc1cccc(NC(=O)CN(C)C(C)C(=O)Nc2cc([N+](=O)[O-])ccc2Cl)c1 (stereo not given)	-8.73%
Cc1cc(S(=O)(=O)NCc2ccccc2)ccc1OCC(=O)N1CCOCC1	0.4%
c1cnc2ccc(C(c3nnnn3C3CCCCC3)N3CCN4CCCC4C3)cc2c1 (stereo not given)	-1.69%

SMILES	inhibition
Cc1[nH]c2ccccc2c1C(=O)COC(=O)CCS(=O)(=O)c1ccccc1Cl	0.91%
Cn1nc(-c2ccccc2)c(CN2CCN(c3ncccn3)CC2)c1Cl	-1.97%
O=C1Nc2ccccc2/C1=N/N=C/c1cccc(O)c1	0.15%
O=C1CC(c2ccccc2)Cc2nc3nc(C(F)(F)F)nn3cc21 (stereo not given)	2.78%
CCS(=O)(=O)Nc1cccc(-c2nc3cccnc3s2)c1	14.4% (active)
Cc1cccc(C2C3=C(Nc4[nH]n(-c5ccccc5)c(=O)c42)c2ccccc2C3=O)c1 (stereo not given)	14.6% (active)
COc1ccc(/C=N/n2c(-c3n[nH]c4c3CCC4)n[nH]c2=S)cc1OC	14.3% (active)
Cc1cc(/C=C2\C(=O)NC(=O)N(Cc3ccco3)C2=O)c(C)n1-c1ccc(C(=O)O)cc1	9.99%
CCCCC(=O)Nc1ccc(C(=O)Nc2ccc(S(=O)(=O)Nc3ccc(C)cc3)cc2)cc1	3.43%
O=C(O)c1nc2ccccc2nc1C(=O)O	-0.04%
Cc1cccc(C)c1NC(=S)N/N=C1\CC2CC=CC12 (stereo not given)	14.2% (active)
Cc1cc(NCC2CCCO2)n2c(nc3ccccc32)c1C#N (stereo not given)	12.8% (active)
CN1CCN(C(=S)NC(=O)c2ccc(C(C)(C)C)cc2)CC1	0.68%
Cc1nn(-c2ccc(Cl)cc2)c(NC(=O)C(C)C)c(-c2ccccc2)c1=O	-2.2%
CC(C)CCNc1nnnc2c1sc1nc(N3CCOCC3)c3c(c12)CC(C)(C)SC3	2.31%
CCCCOC(=O)Nc1ccc(S(=O)(=O)Nc2nccs2)cc1	-2.11%
CCCCSc1nc(CCC)cc(=O)[nH]1	3.53%
N#Cc1ccccc1OCC(=O)C1CC1	5.73%
O=C1CSC(=Nc2cccc(Cl)c2Cl)N1Cc1cccnc1	1.06%
CC1=CC(C)C(C(=O)O)C(C(=O)O)C1 (stereo not given)	4.72%
COc1ccc([N+](=O)[O-])c(S(=O)(=O)c2ccc(Cl)cc2)n1	13.8% (active)
Cc1ccc(C2=CSC3=NS(=O)(=O)CCN23)cc1C	-2.13%
C=C(C)CNC(=S)N/N=C/c1ccc([N+](=O)[O-])cc1	3.43%
Nc1ccc(S(=O)(=O)N2CCCC2)cc1Cl	0.44%
C/C(=N\NC(=O)c1ccc(F)cc1)c1cccc(NC(=O)c2ccco2)c1	1.13%
